Reference: the supplement of paper PMC13380429

Test system: Vero E6 infected with SARS-CoV-2
Assay: inhibition of SARS-CoV-2 cytopathic effect; higher = more antiviral protection, active = above 15
Details: 48 h

Measured: inhibition of SARS-CoV-2 cytopathic effect

c1ccc2sc(SN3CCOCC3)nc2c1 [N-oxydiethylenebenzothiazole-2-sulfenamide]
inactive: 1 nM -2.53% | 8.33 nM -1.68% | 100 nM -1.37% | 833.33 nM 0.03% | 10000 nM -1.24%

O=C(O)c1ccccc1NCCc1ccccc1 [tromaril]
inactive: 1 nM -2.04% | 8.33 nM 0.78% | 100 nM 1.18% | 833.33 nM 1.39% | 10000 nM 1.35%

CCCCNc1nc(N)c2[nH]c(=O)n(Cc3ccc(OCCN(C)C)nc3)c2n1
inactive: 1 nM -1.79% | 8.33 nM 0.48% | 100 nM 2.36% | 833.33 nM -0.4% | 10000 nM -0.44%

COc1c(C)c2c(c(O)c1C/C=C(\C)CCC(=O)OCCN1CCOCC1)C(=O)OC2 [mycophenolate-mofetil]
active: 10000 nM 16.8%
inactive: 1 nM -1.57% | 8.33 nM 0.08% | 100 nM 0.94% | 833.33 nM -5.7%

CCOC(=O)NNc1nncc2ccccc12 [todralazine]
inactive: 1 nM 2.18% | 8.33 nM 1.04% | 100 nM 0.33% | 833.33 nM 0.99% | 10000 nM -0.55%

CCCCCCCCCCCCCCCCCCCCCCO [docosanol]
inactive: 1 nM -8.94% | 8.33 nM -7.8% | 100 nM -10.4% | 833.33 nM -7.91% | 10000 nM -4.03%

COc1c(Nc2ccc(S(C)(=O)=O)nc2C)ncnc1OC1CCN(C(=O)OC(C)C)CC1
inactive: 1 nM -1.98% | 8.33 nM 0.8% | 100 nM 0.06% | 833.33 nM -1.17% | 10000 nM -1.76%
